In PubChem BioAssay AID2057 (The Scripps Research Institute Molecular Screening Center, 2009) one finds inhibition data, which are given here for 93 molecules.

In all, about 320,000 compounds went through this assay and about 2,100 (0.66%) were called active.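 Rule for the calls: active = inhibition above the mean inhibition of all tested compounds plus 3 SD, set per campaign (cut at about 40% in these data); inactive = the rest.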 What follows is part of a selection rich in actives, with near analogues and random picks from the rest.

Sequence of Induced myeloid leukemia cell differentiation protein Mcl-1 (Homo sapiens) (Q07820 whole entry, looked up): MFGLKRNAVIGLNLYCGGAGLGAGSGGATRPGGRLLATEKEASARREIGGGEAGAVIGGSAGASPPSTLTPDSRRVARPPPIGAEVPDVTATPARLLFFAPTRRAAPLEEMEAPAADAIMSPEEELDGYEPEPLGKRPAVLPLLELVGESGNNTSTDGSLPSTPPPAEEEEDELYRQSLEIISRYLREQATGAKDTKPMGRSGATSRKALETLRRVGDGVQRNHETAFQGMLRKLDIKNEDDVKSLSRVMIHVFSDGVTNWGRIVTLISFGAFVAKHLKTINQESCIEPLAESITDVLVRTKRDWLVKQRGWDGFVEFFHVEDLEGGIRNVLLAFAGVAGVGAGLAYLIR

The assay addresses Induced myeloid leukemia cell differentiation protein Mcl-1 (Homo sapiens) (UniProt Q07820). Kind of assay: MCL1-BIM peptide interaction disruptors – biochemical, fluorescence polarization, primary screen (AID 2057).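 Note: 0% = DMSO wells and 100% = unlabeled Bim-BH3 peptide control; higher means more loss of mP so more displacement of Bim peptide.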 To be noted: GST-MCL1 / FITC-Bim-BH3 fluorescence polarization; at 10.9 µM; stronger effect = higher value. A general note: Fluorescence polarisation rises when a labelled molecule tumbles more slowly, as on binding a larger partner.
Regarding `Cc1ccc(NC(=O)c2cc(-c3ccc(C)o3)nc3ccccc23)nc1`, the inhibition was 56.2% (active). As for `CN(C)c1ccc(Nc2c3c4c(cccc4n(C)c2=O)C(=O)c2ccccc2-3)cc1`, the inhibition was 55.2% (active). With `COc1ccc(Nc2cc(Cl)ccc2C(=O)O)cn1`, the inhibition is 62.7% (active). `O=C(C1=C(O)C(=O)N(Cc2ccccc2)C1c1ccco1)c1ccco1` (stereo not drawn): the inhibition is 4.91% (inactive). The result for `COc1cccc(COc2ccc(N(C)S(=O)(=O)c3ccccc3)cc2)c1` reads -7.28% (inactive); that for `COC(=O)c1ccc(SCc2ccccc2)nc1`, 11.2% (inactive); that for `COCCNC(=O)Nc1ccc2nc(-c3ccco3)c(-c3ccco3)nc2c1`, 131% (active). Turning to `COc1ccc(NS(=O)(=O)c2ccc(F)cc2F)cn1`, the inhibition was 8.27% (inactive). Turning to `CCOc1ccccc1NC(=S)N1CCN(c2cccc(C)c2C)CC1`, the inhibition was 4.81% (inactive). On to `COC(=O)c1sccc1NC(=S)Nc1ccc(C)cc1`, for which the inhibition is 13.5% (inactive). For `O=C(O)c1ccc(S(=O)(=O)N2CCOCC2)o1` the value was -0.62% (inactive).

Consider `CC(Oc1ccccc1)C(=O)Nc1c2c(nn1-c1ccccc1)CS(=O)C2` (stereo not drawn), for which the inhibition is 3.14% (inactive). For `Cc1cc(N2CCN(S(=O)(=O)c3ccc(C)c(C)c3)CC2)c2ccccc2n1` the value was -2.07% (inactive); for `CC12CCC(C(=O)N(NC(=O)c3ccccc3O)C1=O)C2(C)C` (stereo not drawn), 42.7% (active); for `O=C(c1ccc(F)c(S(=O)(=O)N2CCOCC2)c1)N(CCc1ccccc1)Cc1ccccc1`, 32.4% (inactive). For `O=C(C/C(=N\NC(=O)c1ccccc1Br)C(F)(F)F)c1cccs1`, the inhibition is 12.5% (inactive). In the case of `Cc1cc(C)c(-c2csc(NC(=O)CCCc3nc4ccccc4c(=O)[nH]3)n2)c(C)c1`, the inhibition was -5.51% (inactive). The result for `Cc1c(NC(=O)C(C)OC(=O)c2c3c(nc4ccccc24)CCC(C)C3)c(=O)n(-c2ccccc2)n1C` (stereo not drawn) reads -4.73% (inactive); that for `CC12CCC(C(=O)N(c3cccc(Cl)c3)C1=O)C2(C)C` (stereo not drawn), 4.99% (inactive). The result for `COc1ccccc1NC(=O)C[n+]1ccccc1` reads -1.7% (inactive). For `CC1(C)CCc2nc(SCc3ccccc3)c(C#N)cc2C1`, the inhibition is -2.93% (inactive). For `CCN(CC(=O)NC1CCS(=O)(=O)C1)S(=O)(=O)c1ccccc1` (stereo not drawn) the value was -7.02% (inactive); for `CC(=O)Nc1ccc(S(=O)(=O)NC2Cc3ccccc3C2)cc1`, 1.26% (inactive); for `COC(=O)c1ccc2c(c1)S(=O)(=O)NC(=NCCCN1CCOCC1)S2`, -0.08% (inactive). The result for `CCCSC(=S)NC1CCS(=O)(=O)C1` (stereo not drawn) reads 2.09% (inactive); that for `CN1c2ccc(C=O)c3c(C=O)ccc(c23)N(C)C1(C)C`, 167% (active); that for `C=CCOc1cccc(C2C(C(=O)c3ccc(C)o3)=C(O)C(=O)N2CCCn2ccnc2)c1` (stereo not drawn), -4.11% (inactive). The result for `CCCOc1ccc(C2c3c(oc4cc(C)c(C)cc4c3=O)C(=O)N2CCCN2CCOCC2)cc1` (stereo not drawn) reads 14.2% (inactive). Regarding `CN(c1ccc(OCC(=O)O)cc1)S(=O)(=O)c1ccc2ccccc2c1`, the inhibition was 15.4% (inactive). On to `Cn1ccs/c1=N\S(=O)(=O)c1ccc(C(C)(C)C)cc1`, for which the inhibition was 5.09% (inactive). With `COC(=O)C[n+]1cccc2ccccc21`, the inhibition is 195% (active).

On to `CC(=O)Nc1ccc(S(=O)(=O)N2CCC(C(=O)NC3CC3)CC2)cc1`, for which the inhibition is -6.89% (inactive). Turning to `NS(=O)(=O)c1cccc(NC(=O)CC23CC4CC(CC(Br)(C4)C2)C3)c1`, the inhibition is -1.18% (inactive). The result for `COc1ccc(C2C3=C(CCCC3=O)N(CC(=O)O)C3=C2C(=O)CCC3)cc1` reads 8.95% (inactive); that for `O=C(N/N=C\c1cc(Br)c(Br)o1)C1COc2ccccc2O1` (stereo not drawn), 10.5% (inactive); that for `Cc1ccc(C2C(C#N)C(C#N)N3CCCN23)cc1` (stereo not drawn), -13.7% (inactive).

As for `CCCC1NC(=O)NC(C)=C1C(=O)OCC` (stereo not drawn), the inhibition was -0.76% (inactive). As for `CN(C(=O)COC(=O)c1nc(Cl)ccc1Cl)C1CCS(=O)(=O)C1` (stereo not drawn), the inhibition was -0.55% (inactive). In the case of `O=C(CCCn1c(SCC(=O)c2ccccc2)nc2ccccc2c1=O)NCC1CCCO1` (stereo not drawn), the inhibition is 0.98% (inactive). For the molecule `COc1ccc(CC(=O)Nc2c3c(nn2-c2cccc(Cl)c2)CS(=O)C3)cc1` (stereo not drawn), the inhibition was -2.25% (inactive). As to `CCOC(=O)CNc1nc2ccccc2n2c(C)nnc12`, the inhibition was 6.27% (inactive).

Regarding `CC(CC(=O)N1CCN(c2ccccc2)CC1)S(=O)(=O)c1ccc2c(c1)NC(=O)CS2` (stereo not drawn), the inhibition was -2.69% (inactive). Regarding `COc1ccc(CCNC(=O)CSCc2ccc(Br)cc2)cc1OC`, the inhibition is 13.2% (inactive). Take `Cc1ccc(C(O)P(=O)(OC(C)C)c2ccc(N(C)C)cc2)cc1` (stereo not drawn): the inhibition was -0.54% (inactive).

For `COc1cc([C@H](Cc2ccccc2)NC(C)=O)oc(=O)c1`, the inhibition was 59.4% (active). For `COc1ccc2[nH]c(C)c(CCN(Cc3cccs3)C(=S)Nc3ccccc3OC)c2c1` the value was 65.3% (active); for `COc1ccc(-c2nc(CS(=O)CC(=O)NCc3ccccc3)c(C)o2)cc1OC` (stereo not drawn), 9.71% (inactive); for `CCCn1c(C(C)Nc2nc(-c3ccc(C)cc3)cs2)nc2cc(Cl)c(N3CCCCC3)cc21` (stereo not drawn), 5.75% (inactive). For `COc1ccccc1/C=C/C(=O)NC(=S)N1CCOCC1` the value was -5.3% (inactive); for `O=C1c2ccccc2-c2ncnc3c(N4CCOCC4)cc(N4CCOCC4)c1c23`, 48.8% (active). The result for `CCc1c(-c2ccccc2)nc(N)c(C#N)c1-c1cccs1` reads 11.5% (inactive); that for `CCn1c(SCc2cc(=O)n3ccsc3n2)nc2ccccc21`, 8.95% (inactive). Turning to `O=C(CCn1c(SCC(=O)c2ccccc2)nc2ccccc2c1=O)NCc1ccc(F)cc1`, the inhibition is 41.6% (active). The result for `CCOc1ncccc1C(=O)N(C)CC(=O)Nc1ccc(F)cc1` reads -10.5% (inactive); that for `CC(C)(C)c1ccc(/C=C2\Oc3c(ccc(O)c3CN3CCN(CCO)CC3)C2=O)cc1`, 49.7% (active); that for `COc1ccccc1-c1oc2ccccc2c1C#CCCCCO`, -3.18% (inactive). The result for `CCc1cc(CNC(=O)CC2C(=O)NCCN2Cc2ccccc2C(F)(F)F)on1` (stereo not drawn) reads 17.3% (inactive). With `Cc1cc(-c2csc(N)n2)c(C)n1Cc1ccccc1`, the inhibition is 6.96% (inactive). The result for `CN(C(=O)COC(=O)c1cc(=O)[nH]c2ccccc12)C1CCCCC1` reads 1.49% (inactive); that for `CCOC(=O)c1ccc(NC(=O)Cn2cnc3cc(C)c(C)cc32)cc1`, 5.35% (inactive); that for `CCCSc1ncccc1C(=O)O`, -3.51% (inactive).

For the molecule `COC(=O)C(C)Sc1ccc2nnc(-c3cccc(F)c3)n2n1` (stereo not drawn), the inhibition was -5.54% (inactive). The result for `O=C(c1cccnc1)N(c1cc2sc(=O)oc2c2ccccc12)S(=O)(=O)c1ccccc1` reads 23.9% (inactive); that for `CCCc1nc2c(c(=O)c3ccccc3n2C)c(=O)n1C1CCCCCC1`, -7.58% (inactive); that for `C#CCOCCOCCOCCNc1nc(N2CCN(C(=O)CCCCCCCCCCNC(=O)[C@H](CCCCN)n3cc(C)nn3)CC2)nc(N2CCN(C(=O)CCCCCCCCCCNC(=O)[C@H](CO)n3cc(CCCSC)nn3)CC2)n1`, 14.4% (inactive).

As to `CCNC(=S)N(CCN(CC)CC)Cc1cc2cc3c(cc2[nH]c1=O)OCCO3`, the inhibition was 13.5% (inactive). Take `Cc1ccc(NC(=S)NC(=O)c2ccc(-c3ccccc3)cc2)cc1`: the inhibition is 4.74% (inactive). Turning to `COc1ccc(CCn2c(=N)c(C(=O)NCC3CCCO3)cc3c(=O)n4cccc(C)c4nc32)cc1OC` (stereo not drawn), the inhibition was 2% (inactive). `COc1ccccc1NC(=O)CSc1nc2sc3c(c2c(=O)n1-c1ccccc1)CCN(C)C3`: the inhibition is -0.79% (inactive). Consider `O=c1ccc2c(-c3ccccc3S(=O)(=O)O)c3ccc(O)c(O)c3oc-2c1O`, for which the inhibition was 88.1% (active). Turning to `O=[N+]([O-])c1ccc(F)cc1Oc1nc(-c2cccnc2)nc2ccccc12`, the inhibition was -2.6% (inactive). As for `CC1(C)NC(=O)N(CC(=O)Nc2cc(C(F)(F)F)cc(C(F)(F)F)c2)C1=O`, the inhibition was -2.94% (inactive). Regarding `O=C(COC(=O)/C=C/c1ccc(S(=O)(=O)N2CCCCCC2)cc1)NCc1ccccc1Cl`, the inhibition was 5.88% (inactive). The result for `COCCCNC(=O)CNC(=S)N(Cc1cc(OC)c(OC)c(OC)c1)C1CCCC1` reads -4.92% (inactive). The result for `CC1CCc2sc(C(=O)NCC(c3ccco3)N3CCCCC3)cc2C1` (stereo not drawn) reads -3.03% (inactive). `COc1ccc(O)c(/C=N/N=C/c2cccc([N+](=O)[O-])c2)c1`: the inhibition was 3.97% (inactive). As to `N/C(=N\OC(=O)CCc1ccccc1)c1cccnc1`, the inhibition is 4.17% (inactive). Regarding `CCc1ccc(-c2cc(C)no2)cc1S(=O)(=O)NCCc1ccc(S(N)(=O)=O)cc1`, the inhibition is 7.69% (inactive). The result for `O=C(CCc1c[nH]c2ccccc12)NCCOc1ccccc1` reads 0.99% (inactive). In the case of `COC(=O)c1cc(OCC(=O)NC2CCCc3ccccc32)cc(C(=O)OC)c1` (stereo not drawn), the inhibition was 40.6% (active). For the molecule `CC(=O)c1ccc(-c2ccc(Cn3c(C)nc4cc(N)c(C)nc43)cc2)cc1`, the inhibition is 8.3% (inactive). The result for `O=C(CN1CCN(S(=O)(=O)c2ccc(Cl)s2)CC1)N1CCCCC1` reads 5.82% (inactive); that for `CCC(CC)c1nnc(NC(=O)/C=C/c2ccco2)s1`, -2.29% (inactive); that for `Cc1cc(NC(=O)CSc2nc3c(cc2C#N)CCCCC3)no1`, 2.25% (inactive).

With `O=C(O)c1ccccc1N=N/C(=N/Nc1cc(S(=O)(=O)O)ccc1O)c1ccccc1`, the inhibition is 62% (active).

As to `C=CCn1c(SCc2csc(C)n2)nc2scc(-c3ccc(C)o3)c2c1=O`, the inhibition was -8.6% (inactive).

Regarding `COc1ccc(NC(=O)C2=CC(c3ccc(OC)c(OC)c3)=NS(=O)(=O)N2C)cc1`, the inhibition was -1.75% (inactive). `CCOc1cc(NC(=S)NCCCOC)c(OCC)cc1NC(=O)c1ccco1`: the inhibition was 9.31% (inactive). The result for `CC1=NN(C(C)C)C(=O)C1` reads -2.13% (inactive); that for `Cc1noc(C)c1-c1nc(CSc2ccc(Cl)cc2)no1`, 7.94% (inactive); that for `CCOc1ccc(N2CC(C(=O)NCCN3C(=O)S/C(=C\c4cccnc4)C3=O)CC2=O)cc1` (stereo not drawn), -2.41% (inactive). The result for `Cc1ccnc(NC(=O)c2ccoc2C)c1` reads 42.1% (active); that for `COC(=O)CN(c1cccc(C(C)=O)c1)S(C)(=O)=O`, 0.97% (inactive).

By inhibition is commonly meant the drop in the measured response relative to a control, in per cent.
